Experimental data reported in the supplement of paper PMC6555819.

Legend:
Assay in all cases: PBM binding z-score (relative to random genomic background probes); higher = stronger binding; sequences stand for … in GC…GCGATTGACAGCGTAGAATGAAGG
[1] = test system: FXR:RXRa (NR concentration 270 nM, RXRa partner concentration 90 nM)
Method in brief: (§1)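 Each nuclear receptor dimer, without ligand, was incubated for 1 h on custom Agilent 4×180K protein-binding microarrays. Binding was detected with antibodies against each partner (one per run), and scanned fluorescence was regression-normalized. The binding z-scores are referenced to random human genomic background probes.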

[2] = test system: LXRa:RXRa (NR concentration 270 nM, RXRa partner concentration 90 nM)
Method in brief: as §1

[3] = test system: LXRa homodimer (NR concentration 270 nM)
Method in brief: as §1

[4] = test system: LXRb:RXRa (NR concentration 270 nM, RXRa partner concentration 90 nM)
Method in brief: as §1

[5] = test system: LXRb homodimer (NR concentration 270 nM)
Method in brief: as §1

[6] = test system: PPARa:RXRa (NR concentration 270 nM, RXRa partner concentration 90 nM)
Method in brief: as §1

[7] = test system: PPARg:RXRa (NR concentration 180 nM, RXRa partner concentration 90 nM)
Method in brief: as §1

[8] = test system: PPARg:RXRa 270nM:90nM, anti-RXR (NR concentration 270 nM, RXRa partner concentration 90 nM)
Method in brief: as §1

[9] = test system: PPARg:RXRa 30nM:10nM, anti-RXR (NR concentration 30 nM, RXRa partner concentration 10 nM)
Method in brief: as §1

[10] = test system: PPARg:RXRa 90nM:30nM, anti-RXR (NR concentration 90 nM, RXRa partner concentration 30 nM)
Method in brief: as §1

Sequence	PBM binding z-score [1]	PBM binding z-score [2]	PBM binding z-score [3]	PBM binding z-score [4]	PBM binding z-score [5]	PBM binding z-score [6]	PBM binding z-score [7]	PBM binding z-score [8]	PBM binding z-score [9]	PBM binding z-score [10]
ATCGAACGGTCGACGAGGTGAGTATACACCGTTT	-0.18	-0.425	-0.327	-0.336	-0.463	-0.0739	0.937	-0.158	-0.0439	-0.375
CCTACTGGGTCATTCAGAGGTCATTGATCATATG	5.47	6.23	6.38	5.36	1.42	5.41	6.55	5.9	3.21	5.33
CGAACTAGGTCACCAGGACAGTAAAGAGGTTGGA	4.28	2.44	0.233	1.93	0.13	5.1	9.15	7.03	4.73	6.51
AATACAGGGTCATTAGGCCAGAGTAGGTACGAAT	7.31	5.48	2.17	4.27	1.52	5.58	6.71	5.91	2.62	4.89
ATCGGAAGGTCGAGGTGAGTATAGAGAAAGGGAA	2.07	1.65	-0.107	1.23	0.134	2.5	1.23	1.33	0.513	0.876
CAAACCAGGTCACGAAAGGTCAAAGTCGAATGAC	7.94	8.2	8.63	7.45	3.02	6.66	9.2	7.84	5.15	7.6
GATACAGGGTCAATGCCAGAGTACGCGTATTGAT	6.02	3.64	-0.0445	3.44	-0.0572	5.2	4.79	4.33	1.52	2.95
CGTCCAAGGTCAACGCTAGGTCAGTGAAAGCATT	7.34	5.95	2.69	4.66	0.677	5.71	5.29	5.4	2.18	3.94
CTCGAAAGGTCGTCCTCAGGTGAGTATACCAAAC	4.94	3.75	0.547	3.32	0.328	4.54	2.08	3.47	0.492	2.43
TAGCCTAGGTCATGGGCCAGTTTACCACGCGAAC	4.52	3.85	0.503	2.26	-0.093	4.37	3.6	3.88	0.612	2.88
CGAACTAGGACACCAGGACAGTGAAGAGGTTGGA	-0.0401	-0.43	-0.083	-0.854	-0.923	0.865	2.08	1.33	0.527	0.812
AGCGAAAGGTCGAAGGTGAGTATACCCACCCGAA	4.1	3.39	-0.15	2.68	-0.267	4.61	4.72	5.09	2.12	4.25
CCTGGCAGGCCAGGGTCACTCAAGCATTTCGCTT	2.34	2.07	-0.539	2.18	-1.2	3.35	0.292	1.27	-0.621	0.206
CGAACTAGGTCACCAGGACATTGAAGAGGTTGGA	4.15	2.68	0.557	1.82	-0.284	5.35	8.44	7.05	4.88	6.35
CCTTACCGGTCAAGGTTATAGCACGGGTGGTACG	1.7	1.88	0.946	1.05	0.381	1.83	0.758	0.908	-0.303	0.282
CCTTACGGGTCAAGGTTATATCACGGGTGGTACG	5.41	3.89	0.787	3.34	0.134	4.99	4.26	4.7	1.6	3.52
CCTAGTTGGTCAAGGTCACACATGCTATAGGTAC	3.87	3.69	2.25	3.88	0.901	4.01	3.24	3.69	1.38	2.96
ATATGTAGGTTACGTCCGGGTCATTCAGGCTATG	2.37	4.62	1.21	3.12	0.722	4.6	5.86	5.24	2.88	4.48
ATATGTAGGTTAGGGTCATACAGAAAGTAGGGAA	4.95	4.24	0.95	4.42	1.32	5.66	8.3	6.82	4.46	6.69

Sequence	PBM binding z-score [1]	PBM binding z-score [2]	PBM binding z-score [3]	PBM binding z-score [4]	PBM binding z-score [5]	PBM binding z-score [6]	PBM binding z-score [7]	PBM binding z-score [8]	PBM binding z-score [9]	PBM binding z-score [10]
ATATGTAGGATAGGGTCATTCAGAAAGTAGGGAA	3.78	3.12	0.63	3.55	1.08	4.62	4.04	3.78	1.71	3.29
CCTACTGGGCCAAAAAGGTAATTGATGCCGATAA	-0.234	-0.225	-0.561	-0.28	-0.84	0.543	0.593	1.19	-0.018	0.799
TAGCCTAGGTCAGATCGGGCCAGTCTACGCTATA	1.89	1.15	-0.542	0.223	-0.401	1.82	0.647	0.822	-0.388	0.205
CAAACTAGGTCACCAGGACAGTGAAGAGGTTGGA	4.67	2.73	0.391	1.92	0.0732	5.18	9.26	7.14	5.2	7.09
GATACACGGTCAAGGCCAGAGTACGCGTATTGAT	0.0472	0.275	-0.18	-0.406	-0.667	-0.0579	0.695	-0.00524	-0.0944	-0.0776
CTTAGTTGGTCAAGGTCACACACGCTATAGGTAC	4.69	4.17	2.15	4.03	1.14	4.51	4.28	4.71	2.33	3.77
TGGCCTAGGTCATGCGGGCCAGTATAGTGTCGGC	3.58	2.57	-0.464	1.2	-1.55	3.28	1.7	2.2	0.139	0.89
CGAACTAGGTCATCGAGGACAGTGAATACATTGA	4.22	2.59	0.3	1.9	-0.0709	4.86	7.79	6.42	4.26	6.2
AGTCAAAGTTCATCTAGGTATCGTAAGATATGCT	6.52	5.79	5.29	3.63	2.09	4.52	6.38	5.82	3.16	5.19
TCTAGTTGGTTACGGAGGTCACACACGACGGGTA	2.67	3.44	3.06	3.14	1.06	3.67	2.59	3.61	3.44	3.42
AGATGTAGGTTAGGGTCATTCAGAAAGTAGGGAA	5.03	3.88	1.53	4.56	2.05	5.24	7.27	6.27	3.83	5.81
GGAACGAGGGCATTCGAGTTGATAGCATGGCGAT	1.35	1.46	-0.481	-0.0953	-0.345	1.38	0.867	0.479	-0.23	-0.0469
ATATGTAGGTTAGGTTCATTCAGAAAGTAGGGAA	1.59	2.28	0.871	2.34	1.28	4.1	4.93	4.37	2.49	4.03
ATATGTAGGTTAGGGTCATTCACAAAGTAGGGAA	4.56	4.43	1.56	4.7	1.64	5.7	7.65	6.7	3.97	6.22
TAGCCTAGGTCAGATCGGGGCAGTATACGCTATA	3.05	1.42	-0.378	1.22	0.212	1.93	0.989	1.43	0.0966	0.842
CAAGCTAGGTCAAGAGGTCAAAGTCCGCTTCCCG	7.28	6.35	6.45	5.81	1.58	6.2	6.82	6.77	4.04	6.31
ACTAGCAGGCCAAGAGTCACTCAAGATTAGTCCG	0.0217	-0.0111	-0.373	-0.29	-0.882	1.46	2.56	4.08	2.06	3.48
CGTCCAAGGTCAAAGGTCAGTAAAGAGATGACGG	8.12	6.87	3.18	6.62	2	7.32	10.8	9.28	7.89	9.37
CGAACTAGGTCAAAGGACAGAGAAAGGCGACGTA	4.22	2.87	-0.0116	1.9	-0.178	5.58	10.3	8.77	8.15	9.91
